The source of these data is PubChem BioAssay (Tox21).

Where “and” joins values, the source holds several entries; their conditions need not be identical. Equal entries are not always repeated. Results filed as inconclusive are left out. A structure can be active in one record and inactive in another. Calls of active or inactive are those of the source. Unless noted, the call rests on the fitted dose curve; in most records, active means well fitted curve in the direction sought with a large enough effect in the repeat runs; inconclusive means weak or mixed curves; inactive means no such curve, though single readings can be large; an effect the other way counts as inactive or inconclusive.

The nature of test [1]: qHTS assay to test for compound auto fluorescence at 535 nm (green) in HEK293 cells (AID 720680).
Test [2] can be described thus: qHTS assay to test for compound auto fluorescence at 460 nm (blue) in HEK293 cell free culture (AID 720681). Put shortly: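 Blue fluorescence (Ex 405/Em 460 nm, triamterene-equivalent) was read immediately after pin transfer of compound or DMSO into medium (DMEM, 10% FBS) without cells.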
In general terms: qHTS replaces the single test concentration by a dilution series.

A short description of test [3]: qHTS assay to test for compound auto fluorescence at 535 nm (green) in HEK293 cell free culture (AID 720682). Put shortly:
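Compounds were pin-transferred into cell-free DMEM with 10% FBS, and green fluorescence was read at excitation 485 nm and emission 535 nm. Intensities were expressed as fluorescein-equivalent values.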

Test [4] can be described thus: qHTS assay to test for compound auto fluorescence at 590 nm (red) in HEK293 cell free culture (AID 720683). In outline: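 Red-channel autofluorescence of compounds in culture medium (DMEM, 10% FBS), no cells, measured at 540/590 nm. Rose Bengal sodium is the reference fluorophore for equivalence.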
Test [5] can be described thus: qHTS assay to test for compound auto fluorescence at 590 nm (red) in HepG2 cell free culture (AID 720684). Put shortly: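 Steps: dispense MEM/10% FBS medium, no cells; pin compound or DMSO vehicle; read red channel, Ex/Em 540/590 nm. Output given as Rose Bengal sodium equivalents.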
Test [6] is described as follows: qHTS assay to test for compound auto fluorescence at 460 nm (blue) in HepG2 cell free culture (AID 720685). In outline:
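Compound (23 nL) or DMSO pinned into cell-free MEM with 10% FBS; blue fluorescence read at 405/460 nm excitation/emission, expressed as auto-fluorescence equivalency to triamterene.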

The nature of test [7]: qHTS assay to test for compound auto fluorescence at 535 nm (green) in HepG2 cell free culture (AID 720686).
Test [8] in a line: qHTS assay to test for compound auto fluorescence at 460 nm (blue) in HepG2 cells (AID 720687). In outline:
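Blue-channel autofluorescence (Ex/Em 405/460 nm, triamterene-equivalent) was measured after 1 hr compound exposure at 37 C, 5% CO2. Cells were HepG2, plated overnight at 37 C in MEM plus 10% FBS.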

The target of test [9] is Glucocorticoid receptor (Homo sapiens) (UniProt P04150). Briefly: qHTS assay to identify small molecule agonists of the glucocorticoid receptor (GR) signaling pathway (AID 720691; active means well fitted activation curve with a large enough effect in the signal ratio in the repeat runs, not every such curve was filed as active; the % refers to the signal ratio). In outline: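 Agonist mode in a HeLa line carrying a GRE-controlled beta-lactamase reporter. Compounds act for 18 h at 37 C before a 2 h room-temperature FRET substrate step and fluorescence reading.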

For test [10] the target is unchanged. Briefly: qHTS assay to identify small molecule antagonists of the glucocorticoid receptor (GR) signaling pathway (AID 720692; active means well fitted inhibition curve with a large enough effect in the signal ratio in the repeat runs, not every such curve was filed as active; the % refers to the signal ratio). In outline: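 Cells plated, rested 4 h at 37 C/5% CO2; compounds in DMSO pin-transferred; dexamethasone added to 5 nM final; 18 h at 37 C; B/G FRET substrate added, 2 h room temperature; fluorescence measured.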
The nature of test [11]: qHTS assay to identify small molecule antagonists of the glucocorticoid receptor (GR) signaling pathway - cell viability counter screen (AID 720693). Further: nearly all actives have a fitted effect of over 55% in size.
A short description of test [12]: qHTS assay for identifying genotoxic compounds that show differential cytotoxicity against isogenic chicken DT40 cell lines with known DNA damage response pathways - wild type cell line (AID 743012). Further: nearly all actives have a fitted effect of over 60% in size. In outline:
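Cells (DT40 wild type, 300/well) are treated with DMSO-dissolved compounds after a ~0.5 h pre-incubation and kept 40 h at 37 C/5% CO2. Viability is then measured by CellTiter-Glo luminescence following 30 min at room temperature.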

Test [13] in a line: qHTS assay for identifying genotoxic compounds that show differential cytotoxicity against isogenic chicken DT40 cell lines with known DNA damage response pathways - Rad54/Ku70 mutant cell line (AID 743015). Further: nearly all actives have a fitted effect of over 60% in size. Further: potency means the concentration at half of the fitted maximal effect.
Test [14] is described as follows: qHTS assay to identify small molecule antagonists of the androgen receptor (AR) signaling pathway - cell viability counter screen (AID 743033; further: nearly all actives have a fitted effect of over 45% in size).
A short description of test [15]: qHTS assay to identify small molecule antagonists of the androgen receptor (AR) signaling pathway using the MDA cell line - cell viability counter screen (AID 743041; further: nearly all actives have a fitted effect of over 45% in size). Put shortly:
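Cells were plated at 3,000 per well and left 5 h. Compounds in DMSO were then pinned in, followed by R1881. After 16 h at 37C, CellTiter-Fluor fluorescence gave viability.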

Test [16] in a line: qHTS assay for identifying genotoxic compounds that show differential cytotoxicity against isogenic chicken DT40 cell lines with known DNA damage response pathways - Rev3 mutant cell line (AID 743014). Further: nearly all actives have a fitted effect of over 55% in size. Further: potency means the concentration at half of the fitted maximal effect.
The target of test [17] is Androgen receptor (Homo sapiens) (UniProt P10275). The test can be described thus: qHTS assay to identify small molecule antagonists of the androgen receptor (AR) signaling pathway (AID 743035; active means well fitted inhibition curve with a large enough effect in the signal ratio in the repeat runs, not every such curve was filed as active; the % refers to the signal ratio). Put shortly: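 Antagonism is scored as loss of R1881-driven beta-lactamase reporter expression in HEK293 cells carrying the reporter under a UAS element, after 16 h co-treatment at 37C and a 2 h room-temperature FRET substrate read.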

Test [18] shares this target. Briefly: qHTS assay to identify small molecule agonists of the androgen receptor (AR) signaling pathway (AID 743036; active means well fitted activation curve with a large enough effect in the signal ratio in the repeat runs, with a control signal flat, not every such curve was filed as active; the % refers to the signal ratio). Put shortly: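 Activation was read as beta-lactamase FRET signal from LiveBLAzer B/G substrate, added for 2 h at room temperature. Before that, GeneBLAzer AR-UAS-bla GripTite (HEK293) cells had 16 h compound exposure at 37C.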
Test [19] shares this target. The test can be described thus: qHTS assay to identify small molecule agonists of the androgen receptor (AR) signaling pathway using the MDA cell line (AID 743040; further: nearly all actives have a fitted effect of over 20% in size). In outline:
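Cells plated, 5 h at 37C/0% CO2; compound or DMSO pinned; 16 h at 37C; ONE-Glo added; luminescence measured after 30 min at room temperature. Reporter line: MDA-kb2 with MMTV-luciferase responsive to AR and GR.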

Test [20] shares this target. The test can be described thus: qHTS assay to identify small molecule antagonists of the androgen receptor (AR) signaling pathway using the MDA cell line (AID 743042; further: nearly all actives have a fitted effect of over 55% in size). Put shortly: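 Antagonist mode: compounds plus R1881 agonist added to MDA-kb2 AR-luc cells, incubated 16 h at 37C. Luciferase reporter luminescence quantified, with multiplexed CellTiter-Fluor readout for cell viability.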

Sequence of Androgen receptor (Homo sapiens) (P10275 whole entry, looked up): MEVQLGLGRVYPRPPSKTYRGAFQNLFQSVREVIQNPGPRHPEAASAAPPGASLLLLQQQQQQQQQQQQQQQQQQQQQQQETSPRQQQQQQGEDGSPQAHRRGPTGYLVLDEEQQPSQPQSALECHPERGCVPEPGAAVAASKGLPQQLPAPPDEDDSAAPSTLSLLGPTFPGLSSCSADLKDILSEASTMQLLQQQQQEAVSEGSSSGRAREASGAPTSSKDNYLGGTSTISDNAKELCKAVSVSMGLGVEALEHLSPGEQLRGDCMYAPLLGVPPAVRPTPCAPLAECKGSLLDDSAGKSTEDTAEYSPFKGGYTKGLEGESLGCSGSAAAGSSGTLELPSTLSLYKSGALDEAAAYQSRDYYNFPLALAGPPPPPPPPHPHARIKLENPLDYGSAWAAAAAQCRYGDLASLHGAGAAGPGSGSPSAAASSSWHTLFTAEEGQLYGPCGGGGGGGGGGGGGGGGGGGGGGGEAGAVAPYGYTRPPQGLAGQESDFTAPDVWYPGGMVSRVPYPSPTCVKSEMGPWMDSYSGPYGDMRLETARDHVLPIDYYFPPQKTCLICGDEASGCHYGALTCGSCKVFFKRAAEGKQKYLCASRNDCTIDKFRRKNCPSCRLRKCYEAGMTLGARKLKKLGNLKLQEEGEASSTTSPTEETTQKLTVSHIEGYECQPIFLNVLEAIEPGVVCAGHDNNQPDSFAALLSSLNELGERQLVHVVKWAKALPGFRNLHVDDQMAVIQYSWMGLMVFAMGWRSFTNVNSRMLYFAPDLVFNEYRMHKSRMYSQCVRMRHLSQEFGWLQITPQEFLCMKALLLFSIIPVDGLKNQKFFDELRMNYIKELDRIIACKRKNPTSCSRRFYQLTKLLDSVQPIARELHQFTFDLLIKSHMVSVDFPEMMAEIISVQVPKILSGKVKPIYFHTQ
Sequence of Glucocorticoid receptor (Homo sapiens) (P04150 whole entry, looked up): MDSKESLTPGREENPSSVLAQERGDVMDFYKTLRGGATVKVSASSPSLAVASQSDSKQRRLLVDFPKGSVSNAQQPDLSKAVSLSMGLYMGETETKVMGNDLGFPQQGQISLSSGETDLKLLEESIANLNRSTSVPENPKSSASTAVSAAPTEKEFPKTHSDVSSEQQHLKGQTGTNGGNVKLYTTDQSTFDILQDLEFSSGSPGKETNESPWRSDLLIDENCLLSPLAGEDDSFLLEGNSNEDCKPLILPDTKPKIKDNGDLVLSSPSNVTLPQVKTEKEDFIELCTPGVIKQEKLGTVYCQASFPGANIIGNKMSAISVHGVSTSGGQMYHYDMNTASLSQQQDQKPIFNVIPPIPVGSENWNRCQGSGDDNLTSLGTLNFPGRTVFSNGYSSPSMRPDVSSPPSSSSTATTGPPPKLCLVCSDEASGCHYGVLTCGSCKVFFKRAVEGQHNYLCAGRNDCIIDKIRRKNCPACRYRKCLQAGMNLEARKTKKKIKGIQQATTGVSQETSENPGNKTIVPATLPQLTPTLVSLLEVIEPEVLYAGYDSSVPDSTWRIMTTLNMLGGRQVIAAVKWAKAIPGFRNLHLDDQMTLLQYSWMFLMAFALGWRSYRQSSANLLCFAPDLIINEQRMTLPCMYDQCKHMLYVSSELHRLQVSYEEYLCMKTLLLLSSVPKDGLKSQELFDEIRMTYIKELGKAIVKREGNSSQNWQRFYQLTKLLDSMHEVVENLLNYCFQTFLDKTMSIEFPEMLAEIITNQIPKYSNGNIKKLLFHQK

Turning to `CC(=O)c1ccc(O)cc1`, the compound was classed as inactive in [1], in test [2], in test [3], in test [4], in test [5] and in [6]. Moreover, the outcome in [7], in test [8], in test [9], in [11] and in [14] was inactive. In addition, the Potency result in [10], in test [12], in test [13] and in [15] was “inactive” throughout.
As for `CC(=O)Oc1ccc(C)cc1`, the compound was classed as inactive in test [1], in test [2], in [3], in [4], in test [5] and in [6]. In addition, the outcome in test [7], in test [8], in test [9], in test [11], in test [14] and in [17] was inactive. Moreover, the compound was classed as inactive in [20]. In addition, the Potency entry in test [10], in [12], in test [16], in [13], in test [18] and in test [19] was “inactive” throughout. Besides, the Potency entry in test [15] is “inactive”.
Turning to `CCCCCCCO`, the outcome in test [1], in test [2], in test [3], in test [4], in test [5] and in test [6] was inactive. The compound was called inactive in test [7], in [8], in test [9], in test [11] and in test [14]. The Potency result in test [10], in test [12], in test [16], in [13] and in test [15] was “inactive” in each case.
Take `NC(=S)NNC(N)=S`: the outcome in test [1], in test [2], in test [3], in test [4], in test [5] and in test [6] was inactive. In addition, the compound was classed as inactive in test [7], in [8], in [9], in [11] and in test [14]. For the same compound, the Potency entry in test [10], in test [12], in [16], in [13] and in test [15] was “inactive” throughout.
As for `CN(C)CCOC(=O)COc1ccc(Cl)cc1`, the call in [1], in [2], in [3], in test [4], in test [5] and in [6] was inactive. In addition, the result in [7], in [8], in test [9], in [11] and in test [14] was inactive. The Potency entry in test [10], in test [12], in test [13] and in test [15] was “inactive” each time.
On to `CC1(C)CC(N)CC(C)(CN)C1` (stereo not given), for which the compound was called inactive in test [1], in test [2], in test [3], in [4], in [5] and in test [6]. Moreover, the result in test [7], in [8], in test [9], in [11] and in [14] was inactive. Also, the Potency result in test [10], in test [12], in [13] and in [15] was “inactive” in each case. In addition, in [16], the Potency entry was “inactive and 54.5 µM (active)”.
`O=C(O)c1ccc(S(=O)(=O)N(Cl)Cl)cc1`: the compound was classed as inactive in [1], in [2], in test [3], in test [4], in [5] and in test [6]. Also, the call in [7], in test [8], in test [9], in test [11] and in test [14] was inactive. The Potency entry in test [10], in [12] and in test [15] was “inactive” each time. For the same compound, the Potency entry in test [13] was “inactive and 24.5 µM (active)”.
`Cc1ccc(S(=O)(=O)N=C=O)cc1`: the compound was classed as inactive in test [1], in test [2], in [3], in test [4], in [5] and in test [6]. The compound was called inactive in [7], in test [8], in test [9], in test [11] and in test [14]. The Potency entry in test [10], in test [12], in test [16], in test [13] and in test [15] was “inactive” in each case.
As to `COc1ccc(OC)cc1`, the result in test [1], in [2], in test [3], in [4], in test [5] and in test [6] was inactive. The compound was classed as inactive in [7], in test [8], in test [9], in test [11] and in [14]. The Potency result in test [10], in test [12], in test [16], in test [13] and in test [15] was “inactive” in each case.
